Assay outcomes from PubChem BioAssay.
The full list was thinned out, with hits kept by preference.
RBX1-CUL1 inh – human ROC1-CUL1 E3 ligase inhibition. AID 1347404. inhibition, % at 10 µM. in vitro K48 di-Ub FRET, acceptor:donor ratio, 45 min. P62877+Q13616. 140,000 compounds, 0.6% hits; in the data active = inhibition above about 25%
Target sequence (P62877 whole entry, looked up): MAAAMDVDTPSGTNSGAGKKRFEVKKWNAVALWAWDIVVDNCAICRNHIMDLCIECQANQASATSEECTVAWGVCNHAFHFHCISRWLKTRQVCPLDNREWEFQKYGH
Target sequence (Q13616 whole entry, looked up): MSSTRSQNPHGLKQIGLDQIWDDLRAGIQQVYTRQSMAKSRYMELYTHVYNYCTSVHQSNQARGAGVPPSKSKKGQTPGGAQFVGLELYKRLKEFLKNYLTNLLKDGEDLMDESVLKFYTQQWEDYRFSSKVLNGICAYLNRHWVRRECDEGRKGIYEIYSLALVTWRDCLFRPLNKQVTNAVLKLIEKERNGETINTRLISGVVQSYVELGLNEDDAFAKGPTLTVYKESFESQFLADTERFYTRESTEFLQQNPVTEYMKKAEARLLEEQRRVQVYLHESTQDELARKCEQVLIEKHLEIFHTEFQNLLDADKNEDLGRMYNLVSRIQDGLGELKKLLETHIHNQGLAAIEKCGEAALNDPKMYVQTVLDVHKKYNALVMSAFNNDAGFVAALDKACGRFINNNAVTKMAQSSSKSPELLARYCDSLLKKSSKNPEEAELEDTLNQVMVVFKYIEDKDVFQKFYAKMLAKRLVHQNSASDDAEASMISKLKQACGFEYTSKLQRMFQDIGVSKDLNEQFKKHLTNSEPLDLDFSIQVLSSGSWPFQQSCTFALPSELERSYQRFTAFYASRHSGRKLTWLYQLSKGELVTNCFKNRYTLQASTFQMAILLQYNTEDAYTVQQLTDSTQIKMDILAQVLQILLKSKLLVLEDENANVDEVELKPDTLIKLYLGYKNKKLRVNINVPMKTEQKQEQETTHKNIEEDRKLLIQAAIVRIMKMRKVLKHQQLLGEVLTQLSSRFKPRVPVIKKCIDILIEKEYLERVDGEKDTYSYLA
Each line names hits and unclear results; the compound was inactive in the other large screens.

NCC1c2ccccc2Sc2ccccc21	none
Cc1cccc(Oc2c(C(F)(F)F)oc3cc(OC(=O)C(C)(C)C)ccc3c2=O)c1	none
CCN(CC)C(=O)c1cc(C(C)(C)C)c(O)c(C(C)(C)C)c1	none
COc1ccc(N2CCN(C(=O)C(C)Oc3ccccc3OC)CC2)cc1 (centres undefined)	none
O=C1NC(=S)S/C1=C/c1ccc(N2N=C(c3ccccc3)CC2c2ccccc2)cc1 (centres undefined)	RBX1-CUL1 inh 81
COC12C=CC(CC1)C1C(=O)c3cccc(O)c3C(=O)C12 (centres undefined)	none
CN=C1CC=C(Br)C=C(C(=O)/C=C/c2ccc(Br)cc2)C1=O	RBX1-CUL1 inh 36
CC1CN(S(=O)(=O)c2ccc(/C=C/C(=O)c3ccccc3)s2)CC(C)O1 (centres undefined)	none
O=C1C2=C/C(=C\N3CCCCC3)C(=O)N2c2ccccc21	RBX1-CUL1 inh 74.9
COc1cc(-c2nnc(SCC(=O)N/N=C/c3cc([N+](=O)[O-])ccc3O)n2-c2ccccc2)cc(OC)c1OC	none
C(=C\c1ccccc1)/CSc1nc2ccccc2[nH]1	none
C(/C=C/c1cccc2ccccc12)=C\c1ccccc1	none
O=C(NC(=S)Nc1cc(Cl)cc(Cl)c1)c1ccc(Cl)cc1	none
O=C1NN(c2cccc(Cl)c2)C(=O)/C1=C/c1ccccc1O	none
COc1cc(C(=O)O)ccc1OC(=O)c1ccccc1OC(C)=O	none
CCOC(=O)C(C(C)=O)C1=C(Br)C(=O)C(=O)c2ccc(Br)cc21 (centres undefined)	RBX1-CUL1 inh 48
Cc1ccc(N2C(=O)/C(=C/c3cc(C)n(-c4ccccc4)c3C)C(=O)N(c3ccccc3)C2=S)cc1C	none
O=C(c1ccc(Cl)s1)N1CCN(Cc2ccc(F)cc2)CC1	none
CCOc1ccccc1/C=C1\SC(=Nc2cccc(Cl)c2C)NC1=O	RBX1-CUL1 inh 26
CC(/C=C/C(=O)c1ccc(C)cc1)=C\c1ccccc1	none
N#Cc1ccc(/C=C2/SC(=Nc3ccccc3)N(Cc3ccc(C(=O)O)cc3)C2=O)cc1	none
Clc1nn2nnnc2c2ccccc12	RBX1-CUL1 inh 30
CCCN1CCN(C(=O)Nc2ccc(C)c(C)c2)CC1	none
O=C(O)c1cc(-c2ccc(CC3=NC(=O)N(Cc4ccccc4)C3=O)o2)ccc1Cl	RBX1-CUL1 inh 58
C=CCN1C(=O)/C(=C/c2ccc(Cl)cc2Cl)NC1=S	none
CN(C)c1nc(SCC(N)=O)nc(N(C)C)n1	none
CCOC(=O)c1c(C(C)(C)C)oc2cc(Br)c(OCc3ccccc3F)cc12	none
COc1cccc(C(=O)Nc2ccc3nn(-c4ccc(N(C)C)cc4)nc3c2)c1	none
CCOc1cc(/C=C2\SC(=Nc3cccc(Cl)c3C)NC2=O)cc(Br)c1OC	none
Cc1ccc(N2NC(=O)/C(=C/c3cccc(Br)c3)C2=O)cc1	none
COc1cc(/C=C2\C(=O)NN(c3ccccc3)C2=O)ccc1OCCOCCOc1ccccc1C	none
Cc1cccc(N2C(=O)/C(=C/c3cc(C)n(-c4sc5c(c4C(=O)Nc4ccccc4)CCCC5)c3C)C(=O)NC2=S)c1	none
CCC1c2c(ccc3ccccc23)OC(=O)C1C(=O)Nc1ccc(C)cc1 (centres undefined)	none
O=C1Oc2ccccc2C(=O)C1C(c1cccc(O)c1)C1C(=O)Oc2ccccc2C1=O (centres undefined)	none
CC1(C)Oc2ccccc2C(=O)C1Br (centres undefined)	none
Cc1cccc(C2c3[nH]c4ccccc4c3CCN2Cc2nc[nH]c2C)c1 (centres undefined)	none
S=c1[nH]nc(-c2ccccc2)n1/N=C/c1cc(Br)c(I)o1	none
Cc1ccccc1N1OC2C(=O)N(c3ccccc3Cl)C(=O)C2C1c1ccc(N(C)C)cc1 (centres undefined)	none
CCCc1ncc(CNC2CCCc3nc(N4CCC(CO)CC4)ncc32)cn1 (centres undefined)	none
O=C(CCCN1C(=O)/C(=C\c2cccc(Br)c2)SC1=S)NNC(=O)c1ccccc1O	none
CCN=C1CC=CC=C(C(=O)/C=C/c2ccccc2C)C1=O	RBX1-CUL1 inh 73.0
Cc1ccc(NC(=O)CN2C(=O)S/C(=C\c3ccc(N4CCOCC4)cc3C)C2=O)c(C)c1	none
Cc1cccc(N2NC(=O)/C(=C\c3cccs3)C2=O)c1	none
COc1cccc(/C=C2/C(=O)NN(c3ccc(C)cc3)C2=O)c1	none
CCOC(=O)c1ccc(N2NC(=O)/C(=C/c3cccc(OC(=O)c4cccs4)c3)C2=O)cc1	RBX1-CUL1 inh 67
CCC(C)NS(=O)(=O)c1ccc(OC)c(C(=O)O)c1 (centres undefined)	none
C=CCOc1ccc(/C=C2\SC(=O)N(Cc3ccc(F)cc3)C2=O)cc1	none
Cc1ccc(-n2c(Cl)c(Cl)nc(Cl)c2=O)cc1	RBX1-CUL1 inh 45.0
Cc1nnc(Cl)c2ccccc12	none
Cc1ccc2c(c1)nnn2S(=O)(=O)c1ccc([N+](=O)[O-])cc1	none
O=C(CS(=O)(=O)c1ccc2ccccc2c1)N1CCCCCC1	none
COCc1nnc(NS(=O)(=O)Cc2ccccc2)s1	none
Cc1ccc2c(c1)nnn2S(=O)(=O)c1ccc(C(C)(C)C)cc1	none
O=c1[nH]nnc2c1sc1nc3c(c(-c4ccco4)c12)CCc1ccccc1-3	RBX1-CUL1 inh 67
Cc1oc(-c2ccccc2NC(=O)CC2CCCC2)nc1CNC(=O)c1c(-c2ccccc2)noc1C	none
Cc1c(NC(=O)c2ccccc2)cccc1-c1nc2ccccc2s1	none
Cc1ccccc1N=C1CC=CC=CC1=O	none
O=C(Nc1ccc2cc3ccc(NC(=O)c4ccc(=O)oc4)cc3nc2c1)c1ccc(=O)oc1	RBX1-CUL1 inh 40
CC(=O)Oc1ccc(O)c2c1C(=O)C=CC2=O	RBX1-CUL1 inh 105
Nc1ccccc1C#Cc1ccccc1	none
O=C(NC1CC(=O)N(Cc2ccccc2C(F)(F)F)C1)c1cnccn1 (centres undefined)	none
CCN(CC)c1ccc(/C=C2\C(=O)NC(=S)N(c3ccc(Br)cc3)C2=O)cc1	RBX1-CUL1 inh 28
CCc1ccc(CNC(=O)C(CC)n2nc(C)c3c(C)n(-c4ccccc4)nc3c2=O)cc1 (centres undefined)	none
COC(=O)c1c(-c2ccc(C)cc2)csc1NC(C)=O	none
O=C(COc1ccc(Br)cc1/C=C1/C(=O)ON=C1c1ccccc1)Nc1ccccc1	RBX1-CUL1 inh 42.7
C/C(=N\N=C1/NC(=O)C(CC(=O)O)S1)c1ccc(Cl)cc1 (centres undefined)	none
O=c1[nH]cc(I)cc1I	none
N#Cc1cc2c(nc1SCc1ccc(C(=O)O)cc1)CCCCCC2	none
CC(C)(O)C(=O)/C=C/c1ccccc1	none
CCOc1ccc(C2C(C(=O)OCCOC)=C(C)N=C3SCCC(=O)N32)cc1 (centres undefined)	none
CC1CC(OCC(S)CN2CCN(c3ccc(F)cc3)CC2)CC(C)(C)C1 (centres undefined)	none
Cc1ccc(S(=O)(=O)NCCC(=O)Oc2cc(C)cc3oc(=O)cc(-c4ccccc4)c23)cc1	none
CC12CCC(/C(=N\NC(=O)c3ccccc3)C1=O)C2(C)C (centres undefined)	none
Cc1cc(/C=C2/SC(=S)NC2=O)c(C)n1-c1ccccc1	none
CCCCCCCCOc1ccc(C=C2C(=O)N(CC)C(=S)N(CC)C2=O)cc1	none
OC1c2ccccc2CCc2sccc21 (centres undefined)	none
O=C(Nc1cc(Cl)ncn1)NC1(C(F)(F)F)Oc2ccccc2O1	none
O=c1c2ccccc2ncn1-c1cc(C(F)(F)F)cc(C(F)(F)F)c1	none
Cc1cnc(C)c(N2CCN(c3nc4nonc4nc3N3CCCCC3)CC2)n1	none
